# Data reported in PubChem BioAssay (NCATS).
# Several values for one entry are separate records, joined by “and”; a condition that tells them apart may be missing. Equal entries are not always repeated. Records with an inconclusive call do not appear. Activity calls are given as the source filed them. Calls follow the shape of the full dose curve.
# Assay: qHTS Assay for Lipid Storage Modulators (AID 1519); as to activity change, negative = inhibition: % is scaled to controls: 0 for no effect and ±100 for the full control effect
# Details: Drosophila S3 cells, BODIPY lipid droplet/cell ratio, laser cytometry, cells loaded with oleic acid; for activity change, negative = inhibition: at 57.5 µM (top of the series)
# Method in brief: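 Cells seeded at 5,000 per well were treated with compounds over a concentration series and loaded with oleic acid (400 uM, as added). Lipid droplet fluorescence (488 nm excitation, 500-530 nm channel) was read by laser-scanning cytometry and normalized to 20 uM Triacsin C.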
# [1] = measured here: cell count channel max response
# [2] = measured here: lipid channel max response
SMILES,"activity change, negative = inhibition",max response [1],max response [2]
C[C@@]12C(=O)OC(=O)[C@@]1(C)C1CCC2O1,-13.3% (inactive),-9.65%,-21.9%
OCC(O)C(O)C(O)CO (configuration not stated),-0.297% (inactive) and 2.14% (inactive),13.1% and 19.4%,16.9% and 22.3%
Oc1cc2c(cc1O)C1c3ccc(O)c(O)c3OCC1(O)C2 (configuration not stated),6.13% (inactive),-4.57%,5.65%
O=c1c(O)c(-c2ccc(O)c(O)c2)oc2cc(O)ccc12,4.11% (inactive),-27.3%,-24.1%
